Some of the results follow. Results filed as inconclusive are left out. Active and inactive are the calls of the source. The call rests on the fitted dose curve; in most records, active means well fitted inhibition curve with a large enough effect; inconclusive means small, poorly fitted or top-dose-only effect; inactive means no such curve, though single readings can be large or run the other way.

The experiment can be described thus: qHTS of pediatric cancer cell lines to identify multiple opportunities for drug repurposing: Orthogonal 3D viability screen for Daoy cells. The settings on record: Daoy 3D spheroid viability, PI/Hoechst imaging, 72 h; series mostly up to 30.7 µM. The text has this:
Drug repurposing or repositioning has been offered as a strategy for drug development in oncology programs. This approach has special potential for childhood cancers and other rare or orphan diseases, where the expected return on new drug development has been a disincentive to pharmaceuticals. […] In this project we exploit the poly-pharmacology of drugs to discover new indications via phenotypic screening of a panel of 19 well-characterized cell lines derived from solid tumors seen in children and adolescents. The goal is to identify approved drugs with previously unrecognized anticancer properties that has the potential to reveal new mechanisms and biological processes involved in carcinogenesis or drug resistance. We employed a titration-based paradigm (quantitative high-throughput screening or qHTS), where all compounds were tested at multiple concentrations for their effect on cell viability. Concentration-response curves (CRCs) were derived directly from the primary screen, and both potency and efficacy values were used to identify compounds with robust bioactivity profiles. […] These two assays will be use to validate active compounds and assess the correlation of compound's potency in 2D vs 3D cultures on selected cell lines. Assay Submitter: Nathalia J. Martinez, National Center for Advancing Translational Sciences, National Institutes of Health, Rockville, MD, USA; email: natalia.martinez@nih.gov Shen, M et al. Quantitative high-throughput phenotypic screening of pediatric cancer cell lines identifies multiple opportunities for drug repurposing. Oncotarget 2017 Dec 19;9(4):4758-4772. PMID 29435139.
The cells were obtained from University of North Carolina (UNC), Pediatric Preclinical Testing Program (PPT), and Coriell Institute (CI). qHTS viability in 3D culture: Cells were assayed in phenol red-free growth media at a density of 1,000 cells/well, with the exception of Daoy, and SH-N-SH which were assayed at 1,500 cells/ well. Thirty muL of cells were dispensed into 384-well, ULA, round bottom plates (Corning) using a Multidrop dispenser. […] Spheroid viability was first determined by high-content imaging using Hoechst 33342 and Propidium Iodide (PI, ThermoFisher Scientific), followed by addition of CellTiter-Glo 3D (Promega). […] Plates were incubated for 30 min at RT on a VWR microplate shaker (300 rpm) and analyzed for luminescence intensity using a ViewLux High-throughput CCD imager equipped with clear filters. […] The data were exported to Excel, and the average fluorescent intensities were used to calculate the ratio of PI over Hoechst, which was used to quantify viability. […]
In the case of `CC1(C)O[C@@H]2C[C@@H]3[C@H]4C[C@@H](F)C5=CC(=O)C=C[C@]5(C)[C@@]4(F)[C@@H](O)C[C@]3(C)[C@]2(C(=O)CO)O1`, the Potency was 3620 nM (active). With `CC[C@H]1CN2CCc3cc(OC)c(OC)cc3[C@@H]2C[C@@H]1C[C@H]1NCCc2cc(OC)c(OC)cc21` the figure was 406 nM (active); with `C=C1C(=CC=C2CCC[C@]3(C)[C@@H]([C@H](C)C=C[C@H](C)C(C)C)CC[C@@H]23)C[C@@H](O)C[C@@H]1O`, “inactive”; with `CC(NCc1ccc2c(c1)nc(NC(=O)c1ccc(-c3cn[nH]c3)s1)n2CC(C)(C)O)C(C)(C)C` (centres undefined), 511 nM (active).

The record behind these values is PubChem BioAssay AID1347137 (National Center for Advancing Translational Sciences (NCATS), 2019).
